A short description of experiment [1]: AP1 Signaling Pathway (AID 357; active means well fitted curve in either direction with a large enough effect, not every such curve was filed as active; further: on the % scale 0 is the no-effect control and ±100 the full control effect). The note with it: ME-180 AP-1-bla reporter, EGF-induced, beta-lactamase ratio, 5 h; at 7.69 µM (top of the series) unless noted. Summed up: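 A ratiometric CCF4 readout (405 nm excitation; 460 and 530 nm emission) quantified AP-1-driven beta-lactamase in ME-180 cells after 5 h with compound and EC50 EGF; AC50 values were derived for activators and inhibitors.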

The target in experiment [2] is Cytochrome P450 1A2 (Homo sapiens) (UniProt P05177). Nature of the experiment: p450-cyp1a2 (AID 410; calls by dose curve; further: potency means the concentration at half of the fitted maximal effect). The gist of the method:
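O-Demethylation of luciferin 6' methyl ether by human CYP1A2 is monitored as luciferase luminescence. Substrate sits at Km (100uM); enzyme is 20nM. Values are scaled to 57 uM furafylline as maximal inhibition.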

Experiment [3] can be described thus: NFAT Signaling Pathway (AID 444; active means well fitted curve in either direction with a large enough effect, not every such curve was filed as active;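 further: carbachol stimulus at about its EC50 of 1 µM final; on the % scale 0 is the no-effect control and ±100 the full control effect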). The note with it: Jurkat NFAT-bla M1, carbachol, beta-lactamase ratio, 5 h; at 7.69 µM (top of the series) unless noted. Summed up:
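Jurkat cells with NFAT-driven β-lactamase reporter and co-expressed M1 receptor, stimulated with carbachol (final 1 uM, ~EC50), compound titration, 5 h at 37 °C. CCF4 loaded 1 h at RT; 460/530 nm ratio gave %activity and AC50.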

A short description of experiment [4]: Stat Signaling Pathway (AID 446; active means well fitted curve in either direction with a large enough effect, not every such curve was filed as active;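 further: ME-180 cervical cancer cells given 40 pM IL-6 alongside compound; SIE-controlled beta-lactamase reporter measured as 460/530 nm FRET emission ratio; on the % scale 0 is the no-effect control and ±100 the full control effect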). To be noted: ME-180 SIE beta-lactamase reporter, IL-6 stimulated, 5 h; at 7.69 µM (top of the series) unless noted. The gist of the method:
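Normalization used AC90 stimulation (300 pM IL-6) and AC90 inhibition (125 nM pan-JAK inhibitor at 40 pM IL-6). The underlying signal is SIE-driven beta-lactamase in ME-180 cells after 5 h IL-6 exposure with compound.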

Experiment [5] addresses Glucocorticoid receptor (Homo sapiens) (UniProt P04150). Kind of experiment: GR-GFP Redistribution (AID 450;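 active means compounds whose dose series gives a full or clear partial fitted curve of increased nuclear translocation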; further: potency means the concentration at half of the fitted maximal effect). To be noted: U2OS GR-GFP nuclear translocation, laser cytometry, 2 h.
Experiment [6] shares this target. Nature of the experiment: GR-EFC Redistribution (AID 451; calls by dose curve; further: potency means the concentration at half of the fitted maximal effect). To be noted: CHO-K1 GR-EFC translocation, beta-gal luminescence, 2 h. The gist of the method:
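CHO-K1 cells expressing nuclear EA and GR-ED fragments of b-gal; compounds titrated up to 46 uM final, 2 h at 37 C. GR nuclear translocation read as complemented b-gal luminescence after 1 h RT detection.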

The target in experiment [7] is Mitogen-activated protein kinase 10 (Mus musculus) (UniProt Q61831). Kind of experiment: JNK3 AlphaScreen Assay (AID 530; active means well fitted curve in either direction with a large enough effect, not every such curve was filed as active;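 further: kinase came from lysate of stimulated human HepG2 cells; signal reports phosphorylation of biotinylated GST-cJun 1-79 at Ser73 with 10 µM ATP; on the % scale 0 is the no-effect control and ±100 the full control effect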). Summed up: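 Activity was read by AlphaScreen after JNK3-containing HepG2 lysate (cytokine pre-activated) phosphorylated biotinylated GST-cJun with 10 uM ATP at room temperature. Phospho-Ser73 cJun antibody with Protein-A acceptor beads provided detection.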
For orientation: In Alpha technology, singlet oxygen from a donor bead excites a nearby acceptor bead.

The target in experiment [8] is 3',5'-cyclic-AMP phosphodiesterase 4B (Homo sapiens) (UniProt Q07343). Nature of the experiment: qHTS Assay for Inhibitors of PDE-IV (AID 607; active means well fitted activation curve with a large enough effect in the main read-out, with a control signal flat, not every such curve was filed as active; further: % of control where 0% means no effect). The gist of the method: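 HEK293 ACTOne cells with CNG channel (1000/well), endogenous PDE4; membrane potential dye, compounds up to 22.9 uM final. Fluorescence Ex 535/Em 590; RO 20-1724 (100 uM final) as reference.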
3',5'-cyclic-AMP phosphodiesterase 4B (Homo sapiens), sequence (Q07343 whole entry, looked up): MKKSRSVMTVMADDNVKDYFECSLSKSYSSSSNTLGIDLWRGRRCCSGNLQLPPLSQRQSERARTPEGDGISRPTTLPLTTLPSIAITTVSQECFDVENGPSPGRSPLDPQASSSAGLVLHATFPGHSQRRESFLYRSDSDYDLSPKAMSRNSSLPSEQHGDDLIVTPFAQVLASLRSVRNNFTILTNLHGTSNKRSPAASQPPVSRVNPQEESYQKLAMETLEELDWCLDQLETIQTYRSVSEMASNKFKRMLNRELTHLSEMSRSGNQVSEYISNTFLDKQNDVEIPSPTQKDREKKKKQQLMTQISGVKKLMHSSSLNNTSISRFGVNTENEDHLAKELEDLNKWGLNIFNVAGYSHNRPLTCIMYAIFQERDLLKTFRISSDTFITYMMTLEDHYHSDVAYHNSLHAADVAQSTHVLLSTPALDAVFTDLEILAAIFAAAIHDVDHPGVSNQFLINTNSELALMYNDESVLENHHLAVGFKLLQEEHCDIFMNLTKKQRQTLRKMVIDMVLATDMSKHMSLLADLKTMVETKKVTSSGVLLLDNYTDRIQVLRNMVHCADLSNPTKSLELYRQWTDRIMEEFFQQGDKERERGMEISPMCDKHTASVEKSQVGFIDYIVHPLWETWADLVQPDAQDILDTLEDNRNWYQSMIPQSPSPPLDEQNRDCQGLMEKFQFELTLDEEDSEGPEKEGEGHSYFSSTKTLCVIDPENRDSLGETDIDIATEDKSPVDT
For experiment [9], the target named is Cytochrome P450 3A4 (Homo sapiens) (UniProt P08684). Kind of experiment: qHTS Assay for Inhibitors and Substrates of Cytochrome P450 3A4 (AID 884). Further: potency means the concentration at half of the fitted maximal effect; nearly all actives have a fitted effect of over 50% in size. The gist of the method:
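Luminescent readout of luciferin produced by CYP3A4 (20 nM) dealkylation of Luciferin-PPXE, 25 uM (its KM). NADPH-driven reaction ran 60 min at RT after 10 min compound preincubation; data scaled to 57 uM ketoconazole as 100% inhibition.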

The target is the same in experiment [10]. Kind of experiment: qHTS Assay for Activators of Cytochrome P450 3A4 (AID 885). Further: nearly all actives have a fitted effect of over 65% in size. The gist of the method:
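Human CYP3A4 dealkylates Luciferin-PPXE to luciferin, which luciferase detection converts to light. Substrate was at its KM (25uM), buffer 200mM KPO4, reaction 60 min at RT.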

Experiment [11] can be described thus: qHTS Assay for Lipid Storage Modulators (AID 1519; calls by dose curve). The note with it: Drosophila S3 cells, BODIPY lipid droplet/cell ratio, laser cytometry, cells loaded with oleic acid; for activity change, negative = inhibition: at 57.5 µM (top of the series). Summed up:
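Cells seeded at 5,000 per well were treated with compounds over a concentration series and loaded with oleic acid (400 uM, as added). Lipid droplet fluorescence (488 nm excitation, 500-530 nm channel) was read by laser-scanning cytometry and normalized to 20 uM Triacsin C.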

For experiment [12], the target named is Dual specificity protein kinase CLK4 (Homo sapiens) (UniProt Q9HAZ1). Kind of experiment: qHTS Assay for Inhibitors of CDC-like Kinase 4 (Kinase-Glo Assay) (AID 1770). Further: nearly all actives have a fitted effect of over 65% in size. Further: potency means the concentration at half of the fitted maximal effect. Summed up:
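Substrate mix (RS peptide 100 uM, ATP 1 uM) dispensed, compound pinned in, then Clk4 added to 25 nM final. Incubated 4.5 h at RT; Kinase-Glo reagent added, luminescence read after 5 min.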
(In general: In qHTS, concentration-response curves come from the screen itself.)

Experiment [13] has the same target. Nature of the experiment: qHTS Assay for Inhibitors of CDC-like Kinase 4 (ADP-FP Assay) (AID 1795). Further: nearly all actives have a fitted effect of over 60% in size. Further: potency means the concentration at half of the fitted maximal effect. Summed up:
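Clk4 6.25 nM; RS peptide 100 uM; ATP 1 uM; 25 mM Tris pH 7.5, 10 mM MgCl2; 1 h reaction. ADP detected via antibody/orange tracer FP displacement; TG003 positive control.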

Experiment [14] concerns the target Ubiquitin carboxyl-terminal hydrolase 1 (Homo sapiens) (UniProt O94782). Kind of experiment: Inhibitors of USP1/UAF1: Pilot qHTS (AID 504865).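 Further: rhodamine fluorescence freed from ubiquitin-rhodamine substrate followed over time; top concentration of the series differs between compounds; on the % scale 0 is the no-effect control and ±100 the full control effect; nearly all actives have a fitted effect of over 35% in size.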 Summed up: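 In 50mM HEPES pH 7.8 containing 0.5mM EDTA, 1mM TCEP, 0.1 mg/ml BSA and 0.01% Tween-20, 1nM USP1/UAF1 is exposed to compound for 15 min, then Ub-Rho (150nM final) is added and fluorescence is read over time.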

The nature of experiment [15]: Primary qHTS for small molecule stabilizers of the endoplasmic reticulum resident proteome: Secreted ER Calcium Modulated Protein (SERCaMP) assay (AID 1508630). Further: on the % scale 0 is the no-effect control and ±100 the full control effect. Summed up: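 The SH-SY5Y reporter protocol was run at 3 concentrations up to 38.3 uM (primary) or 11 concentrations (follow-up): 16 h compound, 100 nM thapsigargin for 4 h, then extracellular luciferase luminescence.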

For experiment [16], the target named is Lysosomal acid glucosylceramidase (Homo sapiens) (UniProt P04062). Kind of experiment: Glucocerebrosidase-p2 (AID 348; in the data active means potency below about 10 µM; further: potency means the concentration at half of the fitted maximal effect). To be noted: purified GBA, blue fluorogenic substrate, 40 min. Summed up:
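Normal human glucocerebrosidase (0.2 nM) with blue fluorogenic substrate (80 uM final) in citrate/phosphate pH 5.9 with 10mM sodium taurocholate, 0.01% tween-20; 40 min RT, NaOH/glycine stop; fluorescence Ex 365/Em 440; AC50 from a titration from 0.6 nM upwards.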

A short description of experiment [17]: qHTS Assay for Identification of Small Molecule Agonists for Hypoxia Response Element Signaling Pathway (AID 914; active means well fitted activation curve with a large enough effect in the signal ratio, with a control signal flat, not every such curve was filed as active; the % refers to the signal ratio; further: potency means the concentration at half of the fitted maximal effect). The note with it: ME-180 (cervical carcinoma) HRE-bla reporter, beta-lactamase ratio, CoCl2, 17 h; activation: stronger effect = higher value. Summed up:
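qHTS titration; ME-180 HRE-bla cells; EC50 CoCl2 co-treatment, 17 h at 37 degrees Celsius; CCF4 dye, ex 405nm, em 460nm and 530nm; %Activity from ratio; AC50.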

Experiment [18] has as its target Cytochrome P450 2C9 (Homo sapiens) (UniProt P11712). Nature of the experiment: qHTS Assay for Inhibitors and Substrates of Cytochrome P450 2C9 (AID 883). Further: on the % scale 0 is the no-effect control and ±100 the full control effect; nearly all actives have a fitted effect of over 60% in size. The gist of the method: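 Signal: luciferase luminescence reporting luciferin produced by CYP2C9. Conditions: 10nM enzyme, Luciferin-H 100uM at KM, 25mM KPO4, 37C, 60 min NADPH-driven reaction. Reference: 57uM sulphaphenazole as 100% inhibition.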

Where [19] appears, read: measured here: cell count channel max response.
The mark [20] stands for this setting: measured here: lipid channel max response.

Inconclusive results are not listed. Active and inactive are the calls of the source. Unless noted, the call rests on the fitted dose curve; in most records, active means well fitted curve in the direction sought with a large enough effect; inconclusive means small, poorly fitted or top-dose-only effect, or another doubt; inactive means no such curve, though single readings can be large; an effect the other way counts as inactive or inconclusive. Bounds are passed on as bounds.

Cytochrome P450 3A4 (Homo sapiens), sequence (P08684 whole entry, looked up): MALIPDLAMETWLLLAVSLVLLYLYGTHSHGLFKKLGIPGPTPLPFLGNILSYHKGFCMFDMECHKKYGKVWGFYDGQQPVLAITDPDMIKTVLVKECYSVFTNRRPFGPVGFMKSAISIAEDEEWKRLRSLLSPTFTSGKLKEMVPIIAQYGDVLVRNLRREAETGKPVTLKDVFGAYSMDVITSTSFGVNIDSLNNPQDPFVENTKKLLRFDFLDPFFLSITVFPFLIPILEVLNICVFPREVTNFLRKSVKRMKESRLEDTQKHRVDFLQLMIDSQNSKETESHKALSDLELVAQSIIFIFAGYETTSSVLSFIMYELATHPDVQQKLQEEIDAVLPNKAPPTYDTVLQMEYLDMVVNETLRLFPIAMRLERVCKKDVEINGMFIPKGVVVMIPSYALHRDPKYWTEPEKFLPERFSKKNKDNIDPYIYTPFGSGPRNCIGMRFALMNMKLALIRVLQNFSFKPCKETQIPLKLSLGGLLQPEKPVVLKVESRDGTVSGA
Glucocorticoid receptor (Homo sapiens), sequence (P04150 whole entry, looked up): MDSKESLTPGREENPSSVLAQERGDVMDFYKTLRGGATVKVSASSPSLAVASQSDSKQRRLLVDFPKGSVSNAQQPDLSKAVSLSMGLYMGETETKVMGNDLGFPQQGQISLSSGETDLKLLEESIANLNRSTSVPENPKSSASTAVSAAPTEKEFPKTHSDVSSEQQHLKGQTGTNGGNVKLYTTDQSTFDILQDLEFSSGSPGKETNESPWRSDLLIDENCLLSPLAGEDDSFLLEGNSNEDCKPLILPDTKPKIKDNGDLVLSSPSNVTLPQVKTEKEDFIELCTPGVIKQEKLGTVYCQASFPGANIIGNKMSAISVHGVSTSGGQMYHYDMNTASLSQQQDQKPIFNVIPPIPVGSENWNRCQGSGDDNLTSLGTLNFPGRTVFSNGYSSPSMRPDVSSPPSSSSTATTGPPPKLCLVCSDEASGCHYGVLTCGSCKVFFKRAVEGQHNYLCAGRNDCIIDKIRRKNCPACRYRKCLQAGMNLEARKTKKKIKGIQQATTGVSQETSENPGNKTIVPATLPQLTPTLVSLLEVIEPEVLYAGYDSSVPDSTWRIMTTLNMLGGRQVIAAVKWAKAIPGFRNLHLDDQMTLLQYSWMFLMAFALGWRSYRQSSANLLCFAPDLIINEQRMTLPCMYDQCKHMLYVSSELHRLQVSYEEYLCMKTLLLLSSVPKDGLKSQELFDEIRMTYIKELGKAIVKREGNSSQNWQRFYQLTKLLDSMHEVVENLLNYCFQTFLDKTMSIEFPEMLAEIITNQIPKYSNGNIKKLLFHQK
Cytochrome P450 1A2 (Homo sapiens), sequence (P05177 whole entry, looked up): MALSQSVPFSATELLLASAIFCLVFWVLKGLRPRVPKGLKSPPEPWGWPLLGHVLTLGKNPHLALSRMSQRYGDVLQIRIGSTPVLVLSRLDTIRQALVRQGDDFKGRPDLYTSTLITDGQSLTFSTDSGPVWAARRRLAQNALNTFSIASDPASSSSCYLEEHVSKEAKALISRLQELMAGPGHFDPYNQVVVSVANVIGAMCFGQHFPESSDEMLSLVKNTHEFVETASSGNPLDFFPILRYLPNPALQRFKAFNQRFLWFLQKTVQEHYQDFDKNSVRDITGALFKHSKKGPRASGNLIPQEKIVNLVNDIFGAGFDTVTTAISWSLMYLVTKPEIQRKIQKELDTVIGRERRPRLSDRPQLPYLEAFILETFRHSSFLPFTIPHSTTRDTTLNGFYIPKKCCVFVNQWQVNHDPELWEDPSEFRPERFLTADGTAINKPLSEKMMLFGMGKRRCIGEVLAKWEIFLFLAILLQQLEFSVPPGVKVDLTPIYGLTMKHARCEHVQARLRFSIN
Ubiquitin carboxyl-terminal hydrolase 1 (Homo sapiens), sequence (O94782 whole entry, looked up): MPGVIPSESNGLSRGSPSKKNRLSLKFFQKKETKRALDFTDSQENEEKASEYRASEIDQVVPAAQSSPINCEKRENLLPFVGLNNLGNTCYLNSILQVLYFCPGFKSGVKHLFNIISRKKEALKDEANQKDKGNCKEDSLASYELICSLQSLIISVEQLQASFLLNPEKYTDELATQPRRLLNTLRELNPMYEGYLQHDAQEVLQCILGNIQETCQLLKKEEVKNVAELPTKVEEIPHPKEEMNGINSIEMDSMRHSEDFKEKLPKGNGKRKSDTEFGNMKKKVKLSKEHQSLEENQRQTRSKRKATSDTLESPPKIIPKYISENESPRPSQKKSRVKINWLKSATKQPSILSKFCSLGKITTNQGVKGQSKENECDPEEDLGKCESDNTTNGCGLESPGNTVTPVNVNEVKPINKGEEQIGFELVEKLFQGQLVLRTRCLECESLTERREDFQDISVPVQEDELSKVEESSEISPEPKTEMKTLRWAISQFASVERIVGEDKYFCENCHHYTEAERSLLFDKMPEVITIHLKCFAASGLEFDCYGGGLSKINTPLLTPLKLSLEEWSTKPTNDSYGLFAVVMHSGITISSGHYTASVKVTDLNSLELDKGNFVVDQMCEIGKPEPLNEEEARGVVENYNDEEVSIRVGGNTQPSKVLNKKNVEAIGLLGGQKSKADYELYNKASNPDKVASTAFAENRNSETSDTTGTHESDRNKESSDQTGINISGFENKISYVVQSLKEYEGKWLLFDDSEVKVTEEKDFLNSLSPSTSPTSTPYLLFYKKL
Dual specificity protein kinase CLK4 (Homo sapiens), sequence (Q9HAZ1 whole entry, looked up): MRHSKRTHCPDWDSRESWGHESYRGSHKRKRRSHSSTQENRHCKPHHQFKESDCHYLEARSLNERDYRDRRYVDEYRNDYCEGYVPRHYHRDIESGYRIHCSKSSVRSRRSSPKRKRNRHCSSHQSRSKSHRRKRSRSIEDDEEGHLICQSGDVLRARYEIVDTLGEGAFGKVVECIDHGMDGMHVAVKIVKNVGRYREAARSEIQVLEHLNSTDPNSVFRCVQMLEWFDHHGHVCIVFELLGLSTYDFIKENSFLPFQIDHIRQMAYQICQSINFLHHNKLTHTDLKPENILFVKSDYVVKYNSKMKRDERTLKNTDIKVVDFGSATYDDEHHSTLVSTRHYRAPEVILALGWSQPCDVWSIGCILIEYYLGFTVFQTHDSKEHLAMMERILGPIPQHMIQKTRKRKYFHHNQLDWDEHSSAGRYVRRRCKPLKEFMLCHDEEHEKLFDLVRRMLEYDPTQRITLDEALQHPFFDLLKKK
Lysosomal acid glucosylceramidase (Homo sapiens), sequence (P04062 whole entry, looked up): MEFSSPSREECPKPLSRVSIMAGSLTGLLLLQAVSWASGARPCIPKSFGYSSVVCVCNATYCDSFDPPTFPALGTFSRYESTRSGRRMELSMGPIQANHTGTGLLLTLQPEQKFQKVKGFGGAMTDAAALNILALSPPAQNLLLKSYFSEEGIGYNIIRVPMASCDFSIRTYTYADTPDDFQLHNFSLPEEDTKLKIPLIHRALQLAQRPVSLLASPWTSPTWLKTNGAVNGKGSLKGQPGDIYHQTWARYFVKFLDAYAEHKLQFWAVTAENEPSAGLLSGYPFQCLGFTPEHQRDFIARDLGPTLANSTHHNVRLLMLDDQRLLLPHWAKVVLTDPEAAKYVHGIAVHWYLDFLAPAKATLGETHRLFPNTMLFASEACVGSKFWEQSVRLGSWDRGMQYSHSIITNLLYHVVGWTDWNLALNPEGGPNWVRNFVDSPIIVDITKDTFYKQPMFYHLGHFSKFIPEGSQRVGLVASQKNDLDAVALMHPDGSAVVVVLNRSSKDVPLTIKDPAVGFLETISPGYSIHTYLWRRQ
Cytochrome P450 2C9 (Homo sapiens), sequence (P11712 whole entry, looked up): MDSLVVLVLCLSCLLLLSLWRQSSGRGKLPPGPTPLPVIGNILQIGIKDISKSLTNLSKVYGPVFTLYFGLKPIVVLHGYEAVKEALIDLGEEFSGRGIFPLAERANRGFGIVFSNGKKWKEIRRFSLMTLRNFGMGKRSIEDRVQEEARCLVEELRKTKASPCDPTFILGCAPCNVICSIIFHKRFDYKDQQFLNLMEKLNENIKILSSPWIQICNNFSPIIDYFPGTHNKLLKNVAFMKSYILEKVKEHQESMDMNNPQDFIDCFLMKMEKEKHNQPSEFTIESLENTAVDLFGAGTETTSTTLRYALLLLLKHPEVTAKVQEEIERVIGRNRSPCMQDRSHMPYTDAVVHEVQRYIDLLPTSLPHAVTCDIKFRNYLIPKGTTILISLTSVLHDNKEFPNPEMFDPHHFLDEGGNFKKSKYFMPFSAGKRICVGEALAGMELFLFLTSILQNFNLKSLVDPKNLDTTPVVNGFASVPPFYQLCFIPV

In the case of `CC(=O)NCCNc1ncncc1-c1ccc(N(C)C)cc1`, the activity change, negative = inhibition in [1] was -11.6% (inactive); in [3] it was 9.49% (inactive); in experiment [11] it was -9.91% (inactive). Also, the Potency in experiment [2] is 6.31 µM (active); in experiment [5], > 46 µM (inactive); in [6], > 46 µM (inactive); in experiment [9] it was 2 µM (active). Further, in [4], the activity, negative = inhibition is 9.91% (inactive). Also, the compound was classed as inactive in experiment [7]. The Potency entry in experiment [8], in experiment [10], in experiment [12], in experiment [13], in [14] and in [15] was “inactive” throughout. The max response was 25.7% in experiment [11] (setting [19]) and 8.09% in [11] (setting [20]).
With `Cc1cnc(CNc2ccnc(-c3c(C)noc3C)n2)cn1`, the Potency is > 11.4 µM (inactive) in [16], 12.6 µM (active) in [2], > 46 µM (inactive) in [5] and > 46 µM (inactive) in experiment [6]. Also, the figures for the activity change, negative = inhibition in [1], in experiment [3] and in experiment [11] were 1.51% (inactive), 10.3% (inactive) and 7.48% (inactive), respectively. In experiment [4], the activity, negative = inhibition is 1.5% (inactive). Further, the compound was called inactive in experiment [7]. In addition, the Potency entry in experiment [8], in experiment [10], in experiment [12], in experiment [13], in [14] and in experiment [15] was “inactive” each time. Moreover, the max response is 24.6% in experiment [11] (setting [19]) and 37.5% in experiment [11] (setting [20]).
As for `Cn1c(=O)c(-c2cccs2)nc2cnc(N3CCNCC3)nc21`, the Potency in [16] is > 11.4 µM (inactive); in experiment [2], 10 µM (active); in [5], > 9.22 µM (inactive); in experiment [6], > 46 µM (inactive); in experiment [17], 3.16 µM (active). For the same compound, in [7], the compound was classed as inactive. Moreover, the Potency result in experiment [8], in experiment [10], in experiment [12], in experiment [13], in experiment [14] and in [15] was “inactive” each time. Moreover, the activity change, negative = inhibition in [11] is 4.59% (inactive). Also, the max response turned out to be 15.4% in [11] (setting [19]) and 18.9% in experiment [11] (setting [20]).
Turning to `CCNc1ncc2nc(-c3cn(C)c4ccccc34)c(=O)n(-c3ccccc3)c2n1`, the Potency was > 11.4 µM (inactive) in experiment [16]; 15.8 µM (active) in [2]; > 9.22 µM (inactive) in experiment [5]; > 46 µM (inactive) in [6]; 20 µM (active) in experiment [12]. The activity change, negative = inhibition in [1] is 2.53% (inactive); in [3] it was 3.22% (inactive); in [11], -0.273% (inactive). Further, in [4], the activity, negative = inhibition was -9.31% (inactive). Moreover, the call in experiment [7] was inactive. Besides, the Potency result in experiment [18], in [13], in experiment [14] and in [15] was “inactive” in each case. Besides, the figures for the max response in [11] (setting [19]) and in experiment [11] (setting [20]) were 19.3% and 17.5%, respectively.
Consider `COCCNc1ncnc2ccc(-c3cccnc3)cc12`, for which the Potency was > 11.4 µM (inactive) in experiment [16]; 0.2 µM (active) in experiment [2]; > 46 µM (inactive) in [5]; > 46 µM (inactive) in experiment [6]; 12.6 µM (active) in [12]. In addition, the activity, negative = inhibition in experiment [4] was 18% (inactive). For the same compound, the result in experiment [7] was inactive. In addition, the Potency result in experiment [8], in [10], in experiment [14] and in [15] was “inactive” each time. Also, the activity change, negative = inhibition in [11] is 5.11% (inactive). The values for the max response in experiment [11] (setting [19]) and in experiment [11] (setting [20]) were -1.43% and -8.04%, respectively.
As to `COc1ccc2[nH]cc(CCNc3ncnc4ccc(-c5cccnc5)cc34)c2c1`, the Potency in experiment [16] was > 11.4 µM (inactive); in [2], 0.0794 µM (active); in experiment [5] it was > 46 µM (inactive); in experiment [6], > 46 µM (inactive); in experiment [12], 2.24 µM (active); in experiment [13] it was 3.16 µM (active). Moreover, the activity change, negative = inhibition in experiment [3] is 18.7% (inactive); in [11], -3.03% (inactive). Moreover, the activity, negative = inhibition in experiment [4] was -10.2% (inactive). In addition, the Potency result in [8], in [10], in experiment [14] and in [15] was “inactive” each time. The max response in experiment [11] (setting [19]) was -7.3%; in experiment [11] (setting [20]) it was -9.11%.

The values are drawn from PubChem BioAssay (NCATS).
